According to PubChem BioAssay:
Activity calls are given as the source filed them.

Assay: CREB reporter modulators under forskolin, primary screen, cell-based, PC12, CRE-LacZ reporter, forskolin-stimulated (AID 1146);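 note: PC12 cells with 6xCRE LacZ reporter stimulated by forskolin 10 µM; beta-galactosidase reporter signal reflecting CREB driven transcription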
Details: luminescence, 4.5 h, higher = more signal, called active from +8 up or from −8 down

z-score, inactive:
CCOC(=O)[C@H](Cc1ccccc1)NC(=O)CCC1CC(OC(=O)NCc2cccc3ccccc23)CC2(CCCC(COC(=O)NCCC(C)C)O2)O1 (some centres undefined) 0.214
CC(C)CON=C1[C@H]2CCn3c(=O)n(Cc4cc5c(cc4Cl)OCO5)c(=O)n3[C@H]2[C@H](O)[C@@H]2O[C@H]12 0.819
CC(CCC(=O)OC[C@H]1O[C@H](C#Cc2ccccc2)C=C[C@@H]1Oc1ccc(C)cc1)=NO[C@H](C)c1cn([C@H](CO)Cc2ccccc2)nn1 1.15
COc1ccc(COC(=O)NN=C2C[C@@H](O)[C@@H](O)[C@@H]3[C@@H]4C(=O)N(c5ccc(F)cc5F)C(=O)[C@@H]4CC[C@H]23)cc1 0.454
C#CCCCON=C1[C@H]2CCn3c(=O)n(C)c(=O)n3[C@H]2[C@H](O)[C@@H]2O[C@H]12 -0.149
CC(C)=CCCC(C)=CCON=C1C[C@@H](O)[C@@H](O)[C@@H]2[C@@H]3C(=O)N(C(C)(C)C)C(=O)[C@@H]3CC[C@@H]12 0.585
CCN1C(=O)[C@H]2[C@H]3[C@H](O)[C@H](O)CC(=O)[C@@H]3CC[C@H]2C1=O -0.69
O=C1CCCC=C1C(O)CCOC(c1ccccc1)(c1ccccc1)c1ccccc1 (centres undefined) 1.57
COC(=O)CC=C[C@@H](C)[C@@H](C=NOC[C@H]1O[C@H](c2ccccc2)C=C[C@@H]1Oc1ccc(OC)cc1)NS(=O)(=O)c1ccc(C)cc1 0.519
CC(CCN1CCCc2nc(C)c(C)cc21)=NO[C@@H](C)c1cc(-c2c(C)cc(C)cc2C)no1 -0.559
CO[C@H](C1CCCCC1)[C@H](C)C=CCC(=O)OCCCc1ccccc1 -0.468
CC(C)=CCCC(C)=CCON=C1C[C@@H](O)[C@@H](O)[C@@H]2[C@@H]3C(=O)N(C[C@@H]4CCCO4)C(=O)[C@@H]3CC[C@H]12 0.174
O=C1OCCC=C1C(O)CCc1ccccc1 (centres undefined) 0.571
COCOc1ccc(Br)cc1C(=O)[C@@H]1O[C@H]1c1cccc(OC)c1 -0.37
CC(C)=CCCC(C)=CCON=C1C[C@@H](O)[C@@H](O)[C@@H]2[C@@H]3C(=O)N(Cc4ccccc4)C(=O)[C@@H]3CC[C@H]12 -0.96
COC(=O)[C@@H]1CC[C@H](C)[C@@H](c2ccc(C)cc2)N1C(=O)c1ccc(C=NOCC[C@@H]2C=C[C@H](OC(C)=O)[C@@H](COC(C)=O)O2)cc1 -0.0189
CON=C1[C@H]2CCn3c(=O)n(-c4ccccc4)c(=O)n3[C@H]2[C@H](O)[C@@H]2O[C@H]12 0.236
CO[C@@H]1C=CCC(=O)N[C@@H](C)C(=O)OC[C@@H](OC)[C@H](C)CCCC(=O)OC[C@H]1C 0.0561
O=C1C[C@@H](O)[C@@H](O)[C@@H]2[C@@H]3C(=O)N(C[C@@H]4CCCO4)C(=O)[C@@H]3CC[C@@H]12 0.287
CON=C[C@@H](C)[C@H](OCc1ccccc1)C(C)C -0.278
COC(=O)CC=C[C@@H](C)[C@@H]1C=C[C@H](O)[C@@H](CO)O1 1.03
Cc1ccc(S(=O)(=O)n2c3ccccc3c3nnc(C(=O)c4ccccc4)nc32)cc1 -1.15
CC(C)CON=C1C[C@@H](O)[C@@H](O)[C@@H]2[C@@H]3C(=O)N(c4ccc(F)cc4F)C(=O)[C@@H]3CC[C@H]12 -0.907
CC(CCN1CCc2nc(-c3ccccc3)c(-c3ccccc3)cc2C1)=NOC[C@@H](O)COCc1ccco1 -0.724
COc1cccc([C@H]2Oc3ccc(OC)cc3C(=NOC[C@@H](O)COCc3ccco3)[C@@H]2O)c1 0.493
CC(CCN1CCCCc2nc(C)c(C)cc21)=NOC[C@@H](C)[C@H](OCc1ccccc1)C(C)C 0.264
O=C(NN=C1C[C@@H](O)[C@@H](O)[C@@H]2[C@@H]3C(=O)N(C[C@@H]4CCCO4)C(=O)[C@@H]3CC[C@H]12)OCc1ccccc1 -0.105
COC(=O)[C@H]1[C@@H](O)[C@@]2(O)c3ccccc3O[C@@]2(c2ccccc2)[C@@H]1c1ccccc1 0.0923
CC(C)(C)N1C(=O)[C@H]2[C@H]3[C@H](O)[C@H](O)CC(=NO[C@@H]4O[C@H](CO)[C@@H](O)[C@H](O)[C@H]4O)[C@H]3CC[C@H]2C1=O -0.0093
